Source: PubChem BioAssay AID588458 (Sanford-Burnham Center for Chemical Genomics, 2011)
Out of some 360,000 compounds screened, about 3,000 (0.83%) were called active. The full list was thinned out, with actives kept by preference. Unmarked numbers belong to inactive results. Rule as the data show it: active = inhibition above about 50%; inactive = the rest.

Target: DNA (cytosine-5)-methyltransferase 1 (Homo sapiens) (UniProt P26358)
Assay: inhibition of DNA methyltransferase DNMT1 – biochemical, molecular beacon, fluorescence, HinP1I cleavage, uHTS, primary screen (AID 588458)
Details: at 10 µM, hits give high values

DNA (cytosine-5)-methyltransferase 1 (Homo sapiens), sequence (P26358 504-1616 limits assumed): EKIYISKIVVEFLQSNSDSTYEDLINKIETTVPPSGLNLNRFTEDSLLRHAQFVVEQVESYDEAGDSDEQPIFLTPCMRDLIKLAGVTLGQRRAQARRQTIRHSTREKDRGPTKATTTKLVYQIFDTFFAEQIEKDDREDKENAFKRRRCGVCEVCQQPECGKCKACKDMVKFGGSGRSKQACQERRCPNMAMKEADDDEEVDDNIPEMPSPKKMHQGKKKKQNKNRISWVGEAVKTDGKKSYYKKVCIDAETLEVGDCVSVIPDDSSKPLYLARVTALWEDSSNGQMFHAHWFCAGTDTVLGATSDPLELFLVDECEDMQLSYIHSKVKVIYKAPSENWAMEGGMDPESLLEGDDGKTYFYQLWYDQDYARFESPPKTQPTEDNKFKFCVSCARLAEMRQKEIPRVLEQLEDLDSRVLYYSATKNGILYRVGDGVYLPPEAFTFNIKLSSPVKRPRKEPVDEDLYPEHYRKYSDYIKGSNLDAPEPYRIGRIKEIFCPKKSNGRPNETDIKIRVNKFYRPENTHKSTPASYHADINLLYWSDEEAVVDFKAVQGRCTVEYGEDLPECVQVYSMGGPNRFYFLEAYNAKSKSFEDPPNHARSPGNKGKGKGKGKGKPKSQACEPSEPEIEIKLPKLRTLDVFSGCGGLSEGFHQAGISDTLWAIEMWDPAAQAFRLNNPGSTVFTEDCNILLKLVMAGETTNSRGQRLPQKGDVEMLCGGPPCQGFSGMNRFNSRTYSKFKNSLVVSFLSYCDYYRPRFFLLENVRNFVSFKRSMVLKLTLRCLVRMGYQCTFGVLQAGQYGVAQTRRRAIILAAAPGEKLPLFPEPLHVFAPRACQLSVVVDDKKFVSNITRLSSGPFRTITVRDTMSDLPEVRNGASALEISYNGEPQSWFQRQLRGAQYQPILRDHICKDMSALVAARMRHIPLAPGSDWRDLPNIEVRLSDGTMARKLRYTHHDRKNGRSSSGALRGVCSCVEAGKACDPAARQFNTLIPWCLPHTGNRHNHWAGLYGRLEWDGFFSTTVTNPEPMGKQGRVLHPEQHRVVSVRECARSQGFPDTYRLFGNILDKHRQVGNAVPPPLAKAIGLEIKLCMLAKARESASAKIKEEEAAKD

| SMILES | inhibition (reported as % activation of signal) |
| --- | --- |
| CCc1c(C)c2c(C)[nH]nc2oc1=O | -3.15% |
| COC(=O)c1ccc(C(NC(=O)OCc2ccccc2)/C(F)=C/[C@@H](C)C(=O)O)cc1 (stereo not given in full) | 2.04% |
| COc1ccc(C(=O)OCC(=O)Nc2cccc(C(C)=O)c2)cc1OC | 70.9% (active) |
| O=C(NCCN1C(=O)S/C(=C\c2cccnc2)C1=O)c1cccc(OC(F)F)c1 | -3.23% |
| COCCNC(=O)CN(Cc1ccco1)C(=O)CCC(=O)Nc1nccs1 | 0.73% |
| CC(=O)Nc1cccc(C(=O)OCC(=O)Nc2nnc(-c3ccccc3)o2)c1 | 1.02% |
| Cc1ccccc1CSCC(=O)NC(=O)NC(C)(C)C | -1.56% |
| O=c1[nH][nH]c(C(F)(F)F)c1C=NCc1ccccc1Cl | -3.13% |
| COc1ccc(C(=O)N2CCN(c3ccc(C(C)=O)cc3F)CC2)cc1S(=O)(=O)NC1CC1 | 3.83% |
| CC1CCC(C(C)C)C(=O)/C1=C\c1ccc(NC(=O)CCC(=O)O)cc1 (stereo not given) | 0.83% |
| CCN(CC(=O)Nc1ccc(OC)cc1)C(=O)c1ccc(=O)n(Cc2ccccc2)n1 | 4.56% |
| O=C(CN1CCCSc2ccccc21)N1CCN(S(=O)(=O)c2cccc(F)c2)CC1 | 89.2% (active) |
| c1ccc(Cc2c(-c3ccco3)nc3c4ccccc4ccn23)cc1 | -16.2% |
| O=C(Oc1ccc(-c2nc(-c3ccccn3)no2)cc1)c1ccccc1 | 52.9% (active) |
| CCOC(=O)c1c(NC(=O)Cn2nc(C(F)(F)F)cc2C)sc2c1CCC2 | -22.3% |
| N#Cc1c(C(F)(F)F)cc(-c2cccs2)nc1N1CCCCC1 | -1.64% |
| O=S(=O)(NCCc1ccc(Cl)cc1)c1cccs1 | -0.79% |
| O=C(COC(=O)CCC(=O)c1cccs1)NCc1ccco1 | 72.8% (active) |
| O=C(COC(=O)c1cccc(Br)c1)Nc1cccc2c1C(=O)c1ccccc1C2=O | 51% (active) |
| O=C(O)CSc1ccc(S(=O)(=O)N2CCCC2)cn1 | -4.98% |
| CCN(CCn1cccn1)Cc1nc(-c2ccc(C(=O)OC)cc2)no1 | -5.27% |
| CCC(=O)Nc1cccc(C2=NOC3(C2)C[C@@H](C(N)=O)N(C(=O)c2cc([N+](=O)[O-])cc([N+](=O)[O-])c2C)C3)c1 (stereo not given in full) | 4.19% |
| CC1CN(C(=O)c2ccccc2NS(=O)(=O)c2cccc([N+](=O)[O-])c2)CC(C)O1 (stereo not given) | 65.4% (active) |

| SMILES | inhibition (reported as % activation of signal) |
| --- | --- |
| O=C(NNc1ccccn1)c1ccc(Cl)nc1 | 80.7% (active) |
| CC(C)(C)c1ccccc1NC(=O)CN1C(=O)NC2(CCCC2)C1=O | 1.67% |
| O=C(NNS(=O)(=O)c1ccccc1C(F)(F)F)c1cc2ncc(C(F)(F)F)cc2s1 | 5.47% |
| COc1ccc(NC(=O)C2C3C=CC(C3)C2C(=O)NCc2ccccn2)c(OC)c1 (stereo not given) | 1.26% |
| CCCCN(C=O)c1c(CC)nc2c(OCCC3CCCCC3)cccn12 | -6.04% |
| CC(C(=O)NC1CCS(=O)(=O)C1)N1C(=O)/C(=C/c2ccc(Cl)cc2)SC1=S (stereo not given) | -2.43% |
| O=C(CN1C(=O)/C(=C\c2ccccc2F)SC1=S)Nc1nc2ccccc2s1 | -44.4% |
| COc1cc(NC(=S)NNC(=O)CC(C)C)c(OC)cc1Cl | -0.35% |
| O=C(COc1cccc2c1CCNC2=O)NC1CCCCC1 | 0.71% |
| O=C(NCC(O)c1nc2ccccc2[nH]1)c1ccc(Br)cc1 (stereo not given) | -1.63% |
| O=c1[nH]c(/C=C/c2cccc(Br)c2)nc2ccccc12 | 53% (active) |
| COc1ccc(NC(=O)CCn2ccnc2)c(OC)c1 | 78.8% (active) |
| O=C(/C=C/c1cnc2ccccc2n1)NC1CCCCCC1 | -5.96% |
| CCC(C)(C)NC(=O)CN(C(=O)CCC(=O)Nc1cc(C)ccn1)c1ccc2c(c1)OCCO2 | -0.26% |
| CCc1nnc(NC(=O)c2cc(S(=O)(=O)N3CCN(CC)CC3)ccc2Cl)s1 | 1.36% |
| CCN1CC=C2C(C#N)=C(N)C(C#N)(C#N)[C@H](c3ccoc3)[C@H]2C1 | 0.41% |
| Cc1ccc2c(CC(=O)NCc3cccs3)coc2c1 | 7.02% |
| COc1ccc(CC(=O)Nc2ccc(-c3nnc(-c4ccccc4)o3)cc2)cc1 | 63.9% (active) |
| Cc1cccc(C)c1OCCN1CCOCC1 | 0.32% |
| COc1cccc(-n2c(N)cc(=O)nc2SCC(=O)Nc2cc(C)on2)c1 | 0.03% |
| O=C(COC(=O)c1ccncc1)c1ccccc1 | -0.53% |
| COc1ccc(-c2ccc3c(c2)[C@@H]2C[C@H](N(C)S(=O)(=O)c4ccccc4)[C@H]([C@H](C)O)C(=O)N2CC3)cc1 | -4.42% |
